CR mimetic SO: yeast age-related superoxide inhibition as caloric restriction mimetic; S. cerevisiae aged cells, superoxide DHE fluorescence; active compounds read low; superoxide response (% of plate mean), % at 10 µM; 0.18% of 330,000 active; AID 2690;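 active = superoxide response under a set limit, about three screen SD below normal, cut at about 65% in these data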;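 also: yeast aged for seven days with compound at 30 °C before DHE staining; 100% = average MFI of all compound-treated wells on the plate with controls excluded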
M18AAP inhibitor: blocks P. falciparum M18 aspartyl aminopeptidase; recombinant PfM18AAP, H-Glu-NHMec fluorogenic cleavage; inhibition, % at 7.35 µM; 1.2% of 290,000 active;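 active = inhibition above the campaign mean inhibition over all tested compounds plus 3 SD, cut at about 28% in these data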;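 also: 0% = plate median of test compound wells and 100% = 2 mM ZnCl2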
A3A deaminase: human APOBEC3A DNA deaminase inhibition; recombinant A3A, FAM/TAMRA ssDNA deamination fluorescence; inhibition, % at 20 µM; 0.41% of 330,000 active; AID 493011;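 active = at least 40% inhibition at 20 µM here, with at most 30% in a related deaminase screen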;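 also: plate controls were A3A with DMSO for no effect and wells lacking A3A enzyme for full effect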
Target sequence (P31941 whole entry, looked up): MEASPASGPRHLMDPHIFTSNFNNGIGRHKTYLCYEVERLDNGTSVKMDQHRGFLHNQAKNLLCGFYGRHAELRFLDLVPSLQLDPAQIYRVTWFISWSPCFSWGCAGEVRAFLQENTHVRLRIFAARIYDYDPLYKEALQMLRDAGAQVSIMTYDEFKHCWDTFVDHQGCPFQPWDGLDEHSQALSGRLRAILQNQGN
NRP1-CendR mod: alters CendR peptide binding to human NRP-1. AID 602438. 0.85% of 360,000 active. O14786. FAM-RPARPAR peptide binding to NRP-1, fluorescence polarization. inhibition, % at 25 µM;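 active = inhibition or corrected inhibition above about 18%, plus a signal ratio from 0.5 to 1.5, limit read from the data, passing the limit was not always enough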
APOBEC3G inh: APOBEC3G (human) deaminase inhibition. 0.28% of 330,000 active. inhibition, % at 20 µM. recombinant A3G, ssDNA deamination FAM/TAMRA fluorescence. Q9HC16;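 active = inhibition of at least 40% at 20 µM, with no more than 30% in the related APOBEC3A deaminase screen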;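 also: plate controls were DMSO wells with A3G for no effect and wells lacking A3G enzyme for full effect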
ALR inh: inhibitors of human sulfhydryl oxidase ALR; P55789; purified ALR, DTT oxidation, H2O2 HRP-luminol luminescence; inhibition, % (test concentration not listed); 3.8% of 290,000 active;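 active = mean replicate inhibition above about 79%, with every replicate also reaching it, limit read from the data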
Target sequence (P55789 whole entry, looked up): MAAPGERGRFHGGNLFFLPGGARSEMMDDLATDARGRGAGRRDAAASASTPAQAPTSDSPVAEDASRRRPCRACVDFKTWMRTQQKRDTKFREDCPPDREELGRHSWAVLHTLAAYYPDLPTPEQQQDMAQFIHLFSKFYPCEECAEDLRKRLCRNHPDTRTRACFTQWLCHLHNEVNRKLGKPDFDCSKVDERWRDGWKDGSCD
Starred values were filed as active, the others as inactive; i = inactive; x = not tested or not shown. Shown are actives, neighbours in structure and some others; about 5.2% of the full set was active somewhere.

SMILES	CR mimetic SO	M18AAP inhibitor	A3A deaminase	NRP1-CendR mod	APOBEC3G inh	ALR inh
Cc1ccc(-c2n[nH]c(=O)c3ccccc23)c(C)c1	99.9	0.1	-3.5	-0.7	-3.3	-1.0
Cn1cnnc1SCc1ccc(C(=O)N/N=C/c2cccs2)cc1	119.4	2.2	-2.7	7.1	-9.0	-20.2
CN(C)c1ccc(C(=S)N2CCCCCC2)cc1	86.5	2.0	-1.5	-11.1	-6.8	98.3*
O=C(c1ccc2c(=O)n3c(nc2c1)CCCCC3)N1CCN(Cc2ccccc2)CC1	77.3	0.3	3.2	2.8	3.4	-1.4
Cc1ccc(S(=O)(=O)N(C)C)cc1NC(=O)C1CCN(C(=O)Nc2ccccc2)CC1	x	x	-3.1	1.0	-9.6	x
COC(=O)C1=CN(c2ccc(Cl)cc2)C=C(C(=O)OC)C1c1ccc([N+](=O)[O-])cc1	102.8	3.0	-1.5	-2.7	-4.1	-5.2
COc1ccc(C(=O)Cn2cc[n+](C)c2)cc1	103.1	0.6	0.2	-8.2	-5.3	-5.3
Cc1c(O)ccc(-c2n[nH]c(C(=O)O)c2-c2nc3ccccc3s2)c1O	111.1	29.9*	-12.2	-1.6	-10.7	16.6
COc1ccc(N(CC(=O)NCc2ccco2)C(=O)CCC(=O)Nc2ccccn2)cc1	x	1.8	4.1	21.0*	-3.7	x
CC(C)(C=O)C1=CC(=O)c2ccccc2C1=O	114.0	-4.1	x	19.3	x	96.0*
Oc1ccc(N2Cc3ccccc3C2)cc1	101.4	5.1	-1.9	2.8	9.5	83.7*
Cc1ccc(C(=O)NCCCN2CCOCC2)cc1Cl	80.9	-3.5	-8.7	-9.2	-6.6	14.8
COC1=CC(=O)c2nc(Cl)ccc2C1=O	x	x	x	25.6*	x	x
Cc1ccc2c(c1)-c1ccccc1S(=O)(=O)N2	112.6	-2.9	-6.0	-7.5	-8.9	94.9*
CCNc1ccc(C(=O)OCC(=O)NC(=O)NCC(C)C)cc1[N+](=O)[O-]	101.3	6.5	7.8	3.8	-5.1	-11.0
COc1cccc(N2CCN(C(=O)c3ccc(CS(=O)Cc4ccc(C)cc4)o3)CC2)c1 (stereo not drawn)	95.6	3.2	-6.4	14.4	-2.8	79.5*
COC(=O)c1c(NC(=O)C2CC=CCC2C(=O)O)sc2c1CCCCC2 (stereo not drawn)	79.4	29.0*	5.5	18.5	-5.6	6.3
COc1cccc(NC(=O)CSc2c3c(nc4ccccc24)CCCC3)c1	93.1	8.8	8.5	-16.0	-1.7	99.2*
O=C(Cc1ccc(Cl)cc1)NNC(=S)NC(=O)c1cccs1	187.2	-0.9	-1.9	37.4*	-2.4	97.8*
COc1ccc(NC2CCCN(C(=O)c3csc(C)n3)C2)cc1 (stereo not drawn)	97.4	10.3	-5.7	2.8	-5.6	99.3*
O=C(c1ccccc1)c1ccc(OCC(O)CN2CCN(Cc3ccccc3)CC2)cc1 (stereo not drawn)	84.3	2.4	0.4	-3.9	-2.5	-4.2
Cc1ccc(NC2CCCN(C(=O)c3cnsn3)C2)cc1C (stereo not drawn)	89.7	7.1	-2.4	-4.5	-2.8	98.8*
CN(C)c1ccc(/C=c2\sc3n(c2=O)CCCN=3)cc1	116.4	5.5	-2.6	-90.4	-3.5	98.6*
COc1ccc(-n2c(-c3cc(-c4ccccc4)sc3N)n[nH]c2=S)cc1	i	13.5	1.8	3.5	-4.5	2.2
C[C@H](N)c1nnc(SCc2ccc(Cl)cc2Cl)o1	92.0	-3.5	1.7	3.5	-2.2	98.7*
SMILES	CR mimetic SO	M18AAP inhibitor	A3A deaminase	NRP1-CendR mod	APOBEC3G inh	ALR inh
COC(=O)c1c(NC(=O)c2ccc(N(C)S(=O)(=O)c3ccc(C)cc3)cc2)sc2c1CCCC2	97.9	-14.2	-1.1	-0.4	-10.4	-28.1
CCN(CC)S(=O)(=O)c1ccc(N2CCCC2)c(NC(=O)c2ccc(OC)cc2OC)c1	103.3	-0.6	0.7	-1.0	-1.3	-3.1
N#Cc1ccc(COC(=O)c2cnc(Cl)c(Cl)c2)cc1	106.3	-10.6	3.4	25.0*	1.4	-3.7
c1ccc2oc(-c3ccc4nc[nH]c4c3)nc2c1	79.6	13.1	-0.9	17.3	-4.9	-1.7
CCCc1nnc(NC(=O)Cn2c(=O)oc3cc(Br)ccc32)s1	109.4	-1.3	38.7	-10.1	5.1	-10.3
O=C(Nc1ccccc1O)C(c1ccccc1)c1ccccc1	100.5	4.3	-2.2	-6.5	-9.1	5.2
NC(=O)c1c(NC(=O)C(=O)N2CCOCC2)sc2c1CCC2	92.0	3.1	-5.4	-129.7	-3.6	18.8
Cc1nc(N2CCC(C)CC2)c2c(C)c(C(=O)Nc3ccc(C)c(F)c3)sc2n1	95.0	-0.7	0.6	15.8	-1.1	0.1
CS(=O)(=O)c1ccc(C(=O)NCCN2C(=O)S/C(=C\c3cccnc3)C2=O)cc1[N+](=O)[O-]	114.1	9.2	11.3	-12.7	-5.6	100.0*
CCC1(C)N(O)C(C)(C)C(c2ccc(F)cc2)=[N+]1[O-] (stereo not drawn)	82.1	28.6*	-0.6	-6.6	-2.0	5.2
Cc1ccc2nc(-c3ccncc3)c(NC3CCCC3)n2c1	98.9	9.9	-0.2	0.2	-4.2	x
NC(=O)c1c(-c2cccs2)csc1N	108.4	27.6	0.1	x	-8.9	12.1
Cc1ccc2c(c1)N(C(=O)CCC(=O)NCc1cccc(Br)c1)CC(C)O2 (stereo not drawn)	126.9	1.4	-1.7	-3.8	1.6	-1.8
O=C(CCN1CCCCO1)N1CCCC(Nc2ccc(F)cc2)C1 (stereo not drawn)	100.2	-0.9	1.4	5.7	-5.8	94.7*
CCN[C@H]1C[C@H](C)S(=O)(=O)c2sc(S(N)(=O)=O)cc21	104.3	x	-1.6	-11.2	-4.7	-7.3
Cc1csc(NC(=O)CSc2[nH]c(=O)ncc2C)n1	82.1	x	1.2	-4.4	-2.1	99.1*
CC(C)c1nc(SCC(=O)Nc2ccc(C(=O)O)cc2)c2c3c(sc2n1)CCCC3	80.4	0.7	-3.5	-10.1	-9.8	99.2*
CC(O)[C@H]1CC[C@H]2[C@@H]3CC[C@H]4C[C@@H](O)CC[C@]4(C)[C@H]3C(=O)C[C@]12C (stereo partly drawn)	100.4	x	-3.7	25.7*	-10.0	-6.1
C=C1C[C@@]23CCC4[C@@](C)(CCC[C@@]4(C)C(=O)OC)C2CC[C@]1(OC(C)=O)C3 (stereo partly drawn)	97.5	x	-2.8	29.9*	-12.1	1.0
CC(C)=NNc1nc(-c2ccccc2)cs1	87.8	12.7	-1.3	0.6	-2.1	97.4*
O=C(N/N=C/C1=Cc2ccccc2OC1)c1ccncc1	103.3	1.4	-2.8	4.2	-10.8	-14.1
COC(=O)C1CCN(C(=O)COC(=O)CNS(=O)(=O)c2ccc(SC)c([N+](=O)[O-])c2)CC1	95.2	x	18.0	7.4	-0.9	-6.7
Cc1noc(C)c1CSc1nc2ccccc2[nH]1	97.5	3.4	2.1	0.7	9.3	99.3*

Compound activity: PubChem BioAssay, several laboratories
